Compounds without any hit were thinned out: in the full panel of roughly 83,000, 20% have a hit.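 For each line, cells grew in 96-well plates with the test compound present at a single concentration for 48 hours.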 A number with no mark means an inactive call. Active and inactive are the calls of the source. Rule for the calls: active = growth percent below 10; inactive = the rest.

For the assay, the system named is SK-MEL-5 melanoma. The experiment in a line: NCI-60 one-dose screen, 48 h (100 = growth as untreated, 0 = no growth, -100 = all killed). As to conditions: 10 µM unless noted.
On to `Cc1ccc2c(c1)n([O-])c1cc(Cl)ccc1[n+]2=O`, for which the growth was 107%.

Regarding `CN1/C(=C\C=C\C2=[N+](C)c3ccccc3C2(C)C)C(C)(C)c2ccccc21`, the growth was -98.5% (active).

Regarding `CC/C(=C(\c1ccccc1)c1ccc(OCCNC)cc1)c1ccccc1`, the growth is -99.8% (active).

Turning to `CCN(CC)Cc1cc(Nc2c3ccc(Cl)cc3nc3c(C)cccc23)ccc1O`, the growth is -96.5% (active).

As to `C=CC[N+]1(CCO)CCN=C1CCCCCCCCCCCCC` (centres undefined), the growth is -95% (active).

For `N#Cc1ccc(NC(=O)Nc2ccc(Cc3ccc(NC(=O)Nc4ccc(C#N)cc4)cc3)cc2)cc1`, the growth was 10.5%.

With `CC1=NNC(=O)C1C` (centres undefined), the growth is 103%.

With `COc1nc2c(cc1S(=O)(=O)c1ccccc1)CCc1c-2cnn1Cc1ccccc1`, the growth was 34.7%.

For the compound `O=C(/C=C\c1ccc2ccccc2n1)c1cc(Cl)ccc1O`, the growth is 97%.

With `CCc1ccc(C(c2ccc(CC)cc2)C(Cl)(Cl)CCl)cc1`, the growth was 90%.

As for `C=CCSc1nnc(-c2ccc(C(C)(C)C)cc2)n1-c1cccc(C(F)(F)F)c1`, the growth is 37.4%.

Regarding `CSc1ncnc2c1ncn2C1CCCO1` (centres undefined), the growth is 107%.

As to `OCC1C2C=CC(C2)C1CO` (centres undefined), the growth is 130%.

Consider `Cc1ccc(/C=C2\Oc3cc(OCC(=O)c4ccc(Cl)cc4)ccc3C2=O)cc1`, for which the growth is 86.3%.

Take `Cn1c2c(Cl)c(Cl)ccc2c2ccn3c(=O)c4ccccc4nc3c21`: the growth is 95.2%.

Turning to `CSc1[nH]c2ncnc(N)c2c1C#N`, the growth was 99.9%.

As for `CCN(CC)CCCC(C)NCCCNc1cccc2cccnc12` (centres undefined), the growth is 98.5%.

As to `C=CC[N+]1(CC)CCN=C1CCCCCCCCCCCCCCCCC` (centres undefined), the growth was -100% (active).

With `CCN(CC)CCCNc1cc(OC)cc2nc3cc(Cl)ccc3nc12`, the growth is -99.5% (active).

Regarding `CCCCCCCCCCNC(=O)CCl`, the growth was 72.9%.

On to `CCOC(=S)SCc1ccc(Cl)cc1`, for which the growth is 106%.

For the compound `O=C(O)c1ccc2c(c1Sc1ccccc1)C(=O)c1ccccc1C2=O`, the growth was 93.6%.

For the compound `CCN(CC)CC(C)Nc1ccc([N+](=O)[O-])c2sc3ccccc3c(=O)c12` (centres undefined), the growth was 5.5% (active).

For `Cc1cc2c(cc1C)NC1=C(N2)OC(c2c3ccccc3cc3ccccc23)C1=O` (centres undefined), the growth was -40.6% (active).

In the case of `O=C(Nc1ccc(CN2CCOCC2)cc1)c1[nH]ncc1Nc1ncnc2sccc12`, the growth was -16.5% (active).

On to `CCOC(=O)C(C#N)C1CCCCC1` (centres undefined), for which the growth is 103%.

`Nc1cccc(NC(=O)C(=O)Nc2cccc(N)c2)c1`: the growth is 117%.

In the case of `CN(CC(=O)N(Cc1ccc(C2CCCCC2)cc1)c1ccc(C(=O)NO)cc1)S(=O)(=O)c1c(F)c(F)c(F)c(F)c1F`, the growth is 99.6%.

As for `CCN(CC)c1ccc(/C=C/C2=[N+](C)c3ccccc3C2(C)C)cc1`, the growth is -71.3% (active).

Turning to `CN(C)c1ccc(/C=C(\C#N)c2nc3ccccc3s2)cc1`, the growth was 98.4%.

With `CCN(CC)CC(O)CNc1c2ccc([N+](=O)[O-])cc2nc2cc(OC)c(OC)cc12` (centres undefined), the growth was -78.3% (active).

In the case of `COc1nc2c(cc1S(=O)(=O)c1ccccc1)CCc1c-2cnn1-c1ccc(Cl)cc1`, the growth was 94.8%.

For `Cc1cc(-c2nc3ccccc3s2)ccc1NC(=O)COc1ccc(Cl)cc1`, the growth was 98.8%.

For the compound `N#Cc1c(N)nc(N)nc1Nc1ccc(Br)cc1`, the growth is 89.6%.

For the compound `CCN(CC)CC(C)(C)C(=O)/C=C/c1ccccc1`, the growth is 81.9%.

Turning to `CNc1cc2nc3cc(NC)c(C)cc3cc2cc1C`, the growth was 35.7%.

For the compound `O=C(COc1cccc(/C=C2/Oc3ccccc3C2=O)c1)Nc1nccs1`, the growth is 78.8%.

In the case of `O=C(Cc1ccccc1)c1ccc(Cl)cc1`, the growth was 103%.

In the case of `O=C(O)c1cccnc1Br`, the growth is 109%.
